Wnt bcat act: Wnt/beta-catenin pathway activation; Wnt/beta-catenin reporter cell assay, activator, plate reader; 300,000 compounds, 1.2% hits; AID 743398; activation, % at 9.35 µM; in the data active = activation above about 30%, passing the limit was not always enough;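 also: 0% = neutral control wells and 100% = positive control wells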
MLL AF4-AF9 inh: inhibitors of human MLL-AF4/AF9 interaction. AlphaScreen, biotin-AF4 peptide binding to FLAG-AF9. inhibition, % at 10 µM. 350,000 compounds, 0.47% hits;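 active = every replicate reaching a set inhibition limit, whatever the replicate mean, cut at about 25% in these data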;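 also: 0% = plate neutral control median and 100% = total signal loss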
Target sequence (P42568 whole entry, looked up): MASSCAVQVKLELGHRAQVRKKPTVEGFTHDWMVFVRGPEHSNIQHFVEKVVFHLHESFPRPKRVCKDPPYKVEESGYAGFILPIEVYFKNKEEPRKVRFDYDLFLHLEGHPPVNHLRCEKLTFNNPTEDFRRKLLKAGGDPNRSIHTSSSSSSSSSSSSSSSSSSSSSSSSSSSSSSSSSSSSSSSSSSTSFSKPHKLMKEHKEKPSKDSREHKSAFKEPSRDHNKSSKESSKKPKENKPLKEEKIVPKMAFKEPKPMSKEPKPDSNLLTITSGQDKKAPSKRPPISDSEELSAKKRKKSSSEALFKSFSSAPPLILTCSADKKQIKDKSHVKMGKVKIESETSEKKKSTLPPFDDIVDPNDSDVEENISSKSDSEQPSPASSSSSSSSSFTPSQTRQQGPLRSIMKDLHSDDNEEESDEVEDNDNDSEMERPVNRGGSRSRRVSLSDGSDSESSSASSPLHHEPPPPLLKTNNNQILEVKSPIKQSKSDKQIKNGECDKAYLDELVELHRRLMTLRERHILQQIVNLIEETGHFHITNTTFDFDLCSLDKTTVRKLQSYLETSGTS
FGF22 binding-1: binders of recombinant human FGF22 by thermal shift. Q9HCT0. SYPRO orange fluorescence; percent of sucrose octasulfate shift, DMSO zero. activity (Tm shift, normalised), % at 9.99 µM. 340,000 compounds, 1.5% hits. AID 651658;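 active = mean Tm shift, scaled 0 neutral to 100 positive control, at about 1.3% or above, every replicate too, limit read from the data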
Target sequence (Q9HCT0 whole entry, looked up): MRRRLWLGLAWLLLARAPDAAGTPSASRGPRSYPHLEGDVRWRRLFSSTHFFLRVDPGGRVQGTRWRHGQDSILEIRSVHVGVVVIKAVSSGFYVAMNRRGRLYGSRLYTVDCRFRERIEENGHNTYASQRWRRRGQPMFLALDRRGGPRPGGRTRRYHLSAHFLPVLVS
MITF TRPM1 HTS: MITF TRPM1 promoter activation in melanoma cells; 300,000 compounds, 0.75% hits; activation, % at 12.5 µM; SK-MEL-5 TRPM1-promoter luciferase, 24 h; % of positive control, neutral wells = 0;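 active = mean activation of at least 80% with every replicate also reaching 80%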;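 also: 0% = neutral control wells and 100% = parthenolide positive control wells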
SMARCA2 activ: increases SMARCA2 function in MMTV reporter cells. MG213 cells, MMTV-luciferase reporter, dexamethasone, overnight. activation, % at 9.1 µM. 370,000 compounds, 1% hits. AID 652017; in the data active = activation above about 7.8%;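 also: 0% = vehicle wells and 100% = reference activator wells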
esBAF inh: inhibitors of esBAF chromatin remodeling in mouse ES cells; Bmi1-luciferase knock-in reporter, 24 h; 100% = twice the neutral-well signal; reporter increase, % at 12.5 µM; 350,000 compounds, 2% hits; AID 602393; in the data active = activation above about 40%;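 also: 0% = median of the plate's neutral control wells and 100% = double that signal; a rise in the Bmi1 reporter signal indicates esBAF inhibition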
FGF22 binding-2: binders of human FGF22 by thermal shift. shares compounds with FGF22 binding-1. recombinant FGF22 thermal shift, SYPRO orange fluorescence. thermal shift activity, °C (ΔTm) at 38 µM. 1,000 compounds, 2% hits. AID 720646;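 active = fitted rise in melting shift crosses a set limit at or below the top valid dose tested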
FGF22 TSA DP: FGF22 (human) binding by thermal shift | shares compounds with FGF22 binding-1 | Thermal shift assay, SYPRO orange, melting temperature shift | Tm shift (activity), % at 38 µM | 50 tested, under 10 active | AID 743017;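 active = compounds whose fitted dose curve of melting temperature shift rises past a set threshold within the tested doses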
TSA no protein: compound-only SYPRO artifact for FGF22 binders; shares compounds with FGF22 binding-1; compound-only SYPRO orange thermal shift counter-screen, no protein; AC50, µM (titrated, usually from 38 µM); 1,000 compounds, 2% hits;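 active = rising signal whose fitted curve reaches the 0.54 level within the top valid dose, showing a melting point, actives reach about 13 µM in these data; inactive = the rest, including activity in the opposite direction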; also: value is where the raw curve crosses a fixed level and not half-maximal
An asterisk follows results filed as active; i = inactive; ? = inconclusive; . = no result given; ! = not active in a repeat; [ ] = remark or other dose. Only some compounds are listed: those with a hit (about 4.3% of all), similar ones and a draw of the others.

SMILES | Wnt bcat act | MLL AF4-AF9 inh | FGF22 binding-1 | MITF TRPM1 HTS | SMARCA2 activ | esBAF inh | FGF22 binding-2 | TSA no protein | others
CO[C@H]1CN(C)C(=O)c2cc(NS(C)(=O)=O)ccc2OC[C@H](C)N(CC2CCOCC2)C[C@H]1C | . | 2 | . | . | . | -3 | . | .
COc1cc(/C=C2/S/C(=N/S(=O)(=O)Cc3ccccc3)NC2=O)c([N+](=O)[O-])cc1OC | -1 | -3 | 1.9* | 5 | -1 | . | 0.11 | i
Cc1noc(C)c1NC(=O)N(C)C[C@H]1Oc2ccc(NC(=O)Nc3ccc(C(F)(F)F)cc3)cc2C(=O)N([C@H](C)CO)C[C@H]1C | . | 2 | 0 | . | . | 6 | . | .
CC(=O)N1[C@H](CO)[C@@H](c2ccccc2)C12CN(C(=O)Cc1ccccc1)C2 | . | 1 | 1.6* | . | . | . | -0.025 | i
Cc1ccc(NC(=O)c2sc3ncn(CC(=O)N4CCN(c5ccccn5)CC4)c(=O)c3c2C)cc1F | 2 | 1 | 1.4* | 0 | 1 | 6 | 0.091 | i
CN1C(=O)c2cc(NC(=O)c3cccc(F)c3)ccc2OC[C@@H]2O[C@H](CC(=O)NCC3CCCCC3)CC[C@@H]21 | . | -2 | 2.3*! | . | . | 15 | -0.16 | i
Nc1n[nH]c(=S)n1/N=C1/C(=O)Nc2ccccc21 | 2 | -9 | 1.8* | -21 | 1 | . | 0.05 | i
O=C(c1ccc2c(c1)OCO2)N1CC(=O)N2[C@H](C1)[C@H](c1ccc(C#CCC3CCCC3)cc1)[C@@H]2CO | . | 2 | 2.3* | . | . | . | 0.049 | i
CCOc1ccc(C2OC(=O)Cc3cc(OC)c(OC)cc32)cc1 (stereo not drawn) | 0 | 5 | 14* | -7 | 0 | -6 | 0.097 | i
COc1cc(/C=C2\CCn3c2nc2cc(C(=O)O)ccc2c3=O)ccc1OC(F)F | -1 | 0 | 1.4* | 0 | -2 | 3 | 0.17 | i
CCC(=O)N1CCCCN2[C@H](CO)[C@@H](c3ccc(C#Cc4ccccc4F)cc3)[C@H]2C1 | . | 2 | 1.5* | . | . | -2 | 0.044[42 µM] | i
O=C(Nc1ccccc1)Nc1ccc2nnsc2c1 | 24 | . | 2.1* | ? | 2 | 73* | 0.27 | i
C[C@@H]1CN([C@H](C)CO)C(=O)c2cc(NC(=O)C3CCCCC3)ccc2O[C@@H](C)CCCCO[C@@H]1CN(C)Cc1ccc2c(c1)OCO2 | . | 0 | 0 | . | . | 1 | . | .
Cc1ccc(S(=O)(=O)N(C)C[C@@H]2OCCCC[C@H](C)Oc3ccc(NC(=O)CCCN(C)C)cc3C(=O)N([C@H](C)CO)C[C@@H]2C)cc1 | . | 5 | 0 | . | . | -1 | . | .
C[C@@H]1CN([C@@H](C)CO)C(=O)Cc2cc(NC(=O)C3CCCCC3)ccc2O[C@@H]1CN(C)C(=O)Nc1ccccc1 | . | 0 | 0 | . | . | 3 | . | .
C[C@@H]1CN([C@@H](C)CO)C(=O)c2cc(NC(=O)c3ccncc3)ccc2O[C@H]1CN(C)S(=O)(=O)c1ccc(F)cc1 | . | -1 | 0 | . | . | 2 | . | .
CO[C@H]1CN(C)C(=O)c2ccc(NC(C)=O)cc2OC[C@H](C)N(Cc2ccncc2)C[C@@H]1C | . | -1 | 0 | . | . | 2 | . | .
Cc1[nH]c2ccccc2c1/C=N/NC(=O)c1cccc(F)c1 | 0 | 4 | 2.0* | 6 | 2 | . | 0.13 | i
CC(C(=O)NCCN1CCOCC1)c1ccc([N+](=O)[O-])cc1 (stereo not drawn) | -5 | -3 | 0 | -4 | 2 | -5 | . | .
Cc1ccc(S(=O)(=O)N(C)C[C@H]2Oc3ccc(NS(=O)(=O)c4cccs4)cc3C(=O)N([C@@H](C)CO)C[C@H]2C)cc1 | . | 2 | 0 | . | . | 2 | . | .
CCCNC(=O)N1CC2(C1)[C@H](c1ccccc1)[C@H](CO)N2C(=O)c1ccncc1 | . | -2 | 0 | . | . | . | . | .
Cc1cc(C)cc(NS(=O)(=O)c2cc3[nH]c(=O)c(=O)[nH]c3cc2C)c1 | -1 | 0 | 1.7* | -7 | -2 | -5 | 0.031 | i
O=[N+]([O-])c1ccc2nc(-c3ccccc3)[nH]c2c1 | 68* | 6 | 1.7* | 103* | 2 | . | -0.04 | i
CC(=O)OCC(=O)N1N=C(c2ccc3ccccc3c2)CC1c1ccccc1 (stereo not drawn) | . | 0 | 0 | 1 | -2 | . | . | .
COc1ccc(NC(=O)N(C)C[C@@H]2Oc3ccc(NS(=O)(=O)c4ccccc4)cc3C(=O)N([C@H](C)CO)C[C@H]2C)cc1 | . | -3 | 5.0* | . | . | -2 | 0.048[42 µM] | i
SMILES | Wnt bcat act | MLL AF4-AF9 inh | FGF22 binding-1 | MITF TRPM1 HTS | SMARCA2 activ | esBAF inh | FGF22 binding-2 | TSA no protein | others
Cc1noc(C)c1NC(=O)N1C[C@@H](O)COC[C@H]2O[C@H](CC(=O)NCC3CC3)CC[C@@H]21 | . | -1 | 0 | . | . | 1 | . | .
CC(=O)N(C)C[C@H]1Oc2ncc(C#C[C@H](C)O)cc2C(=O)N([C@@H](C)CO)C[C@@H]1C | . | -4 | 3.6* | . | . | -1 | -0.13 | i
O=C(Nc1ccc(C(=O)O)cc1)Nc1ccc([N+](=O)[O-])cc1 | 2 | 1 | 1.9* | -17 | 2 | -9 | 0.089 | i
Clc1cccc(CNc2ccn3nc(-c4ccc(OCCN5CCOCC5)cc4)cc3n2)c1 | -4 | 3 | 0 | . | -2 | -3 | . | .
C[C@@H]1CN([C@@H](C)CO)S(=O)(=O)c2ccc(-c3cccc(C#N)c3)cc2O[C@@H]1CN(C)C(=O)Nc1cc(F)ccc1F | . | -1 | 1.3* | . | . | -11 | . | i
COC(=O)c1ccc(CSc2nnc(N)s2)cc1 | . | . | . | 32 | -1 | 30 | . | .
Cc1ccc(S(=O)(=O)N(C)C[C@@H]2Oc3c(NC(=O)Nc4c(C)noc4C)cccc3C(=O)N([C@@H](C)CO)C[C@H]2C)cc1 | . | -2 | 0 | . | . | 0 | . | .
COC(=O)C[C@H]1CC[C@@H]2[C@@H](COc3ccc(NC(=O)Nc4cccc(C#N)c4)cc3C(=O)N2C)O1 | . | 1 | 2.0* | . | . | -5 | -0.093[42 µM] | i | FGF22 TSA DP=0
COC(=O)c1ccc(NC(=O)c2ccc3nccnc3c2)cc1 | 7 | -2 | 0 | 12 | -2 | 14 | . | .
C[C@@H]1CN([C@H](C)CO)C(=O)Cc2cc(NC(=O)Cc3ccccc3)ccc2O[C@H]1CN(C)S(=O)(=O)c1cn(C)cn1 | . | . | 0 | . | . | 4 | . | .
COc1ccc(CCNS(=O)(=O)CCNC(=O)c2ccc3c(c2)OCO3)cc1 | 2 | 0 | 11* | -3 | -1 | -1 | 0.08 | i
O=C(CCc1ccc(O)cc1)c1c(O)cc(O)cc1O | 4 | 1 | 2.8* | 6 | 1 | 1 | 0.51 | 2.9µM*
CN1c2ccc(Br)cc2[C@H]2[C@H](CCN2C(=O)Nc2cc(F)ccc2F)[C@H]1CO | . | -2 | -1 | . | . | 5 | . | .
COC(=O)C[C@H]1CC[C@@H]2[C@@H](COc3ccc(NC(=O)Nc4ccc(C#N)cc4)cc3C(=O)N2C)O1 | . | -9 | 1.3* | . | . | 9 | -0.13 | 2.4µM* | FGF22 TSA DP=0
Cc1nnc(NC(=O)c2ccco2)s1 | -3 | 1 | 0 | 1 | 6 | 6 | . | .
